Source: PMC11062922 (Nature Chemical Biology, 2023)
Where two headings read alike, the source gives them in different places.

Assays:
STK10 = details: read-out: apparent Kd, n = 1
TBK1 = details: read-out: apparent Kd, n = 1

Q: Lestaurtinib was tested. Which potency estimated from few doses (STK10; compound concentrations:100 nM and 1000 nM (sheet 'Lestaurtinib' of Supplementary Table 1),run:Lestaurtinib_02473_R2,Plate:MR010) did it give?
A: 140 nM

Q: What about the potency estimated from few doses (STK10; compound concentrations:100 nM and 1000 nM (sheet 'Lestaurtinib' of Supplementary Table 1),run:Lestaurtinib_02482_R1,Plate:MR011) of the same substance?
A: 131 nM

Q: And the potency estimated from few doses (STK10; compound concentrations:100 nM and 1000 nM (sheet 'Lestaurtinib' of Supplementary Table 1),run:Lestaurtinib_02482_R2,Plate:MR011)?
A: 157 nM

Q: What about the potency estimated from few doses (STK10; compound concentrations:100 nM and 1000 nM (sheet 'Lestaurtinib' of Supplementary Table 1),run:Lestaurtinib_02482_R3,Plate:MR011) of the same substance?
A: 136 nM

Q: What about the potency estimated from few doses (STK10; compound concentrations:100 nM and 1000 nM (sheet 'Lestaurtinib' of Supplementary Table 1),run:Lestaurtinib_02487_R3,Plate:MR012) of the same substance?
A: 163 nM

Q: What about the potency estimated from few doses (STK10; compound concentrations:100 nM and 1000 nM (sheet 'Lestaurtinib' of Supplementary Table 1),run:Lestaurtinib_02566_R2,Plate:MR014) of the same substance?
A: 144 nM

Q: What about the potency estimated from few doses (STK10; compound concentrations:100 nM and 1000 nM (sheet 'Lestaurtinib' of Supplementary Table 1),run:Lestaurtinib_02566_R3,Plate:MR014) of the same substance?
A: 135 nM

Q: What about the potency estimated from few doses (STK10; compound concentrations:100 nM and 1000 nM (sheet 'Lestaurtinib' of Supplementary Table 1),run:Lestaurtinib_02572_R3,Plate:MR015) of the same substance?
A: 157 nM

Q: What about the potency estimated from few doses (STK10; compound concentrations:100 nM and 1000 nM (sheet 'Lestaurtinib' of Supplementary Table 1),run:Lestaurtinib_02577_R3,Plate:MR016) of the same substance?
A: 181 nM

Q: What about the potency estimated from few doses (STK10; compound concentrations:100 nM and 1000 nM (sheet 'Lestaurtinib' of Supplementary Table 1),run:Lestaurtinib_02584_R3,Plate:MR017) of the same substance?
A: 179 nM

Q: What about the potency estimated from few doses (STK10; compound concentrations:100 nM and 1000 nM (sheet 'Lestaurtinib' of Supplementary Table 1),run:Lestaurtinib_02601_R1,Plate:MR018) of the same substance?
A: 137 nM

Q: And the potency estimated from few doses (STK10; compound concentrations:100 nM and 1000 nM (sheet 'Lestaurtinib' of Supplementary Table 1),run:Lestaurtinib_02601_R2,Plate:MR018)?
A: 167 nM

Q: What about the potency estimated from few doses (STK10; compound concentrations:100 nM and 1000 nM (sheet 'Lestaurtinib' of Supplementary Table 1),run:Lestaurtinib_02606_R1,Plate:MR019) of the same substance?
A: 135 nM

Q: And the potency estimated from few doses (STK10; compound concentrations:100 nM and 1000 nM (sheet 'Lestaurtinib' of Supplementary Table 1),run:Lestaurtinib_02606_R3,Plate:MR019)?
A: 144 nM

Q: And the potency estimated from few doses (STK10; compound concentrations:100 nM and 1000 nM (sheet 'Lestaurtinib' of Supplementary Table 1),run:Lestaurtinib_02624_R2,Plate:MR020)?
A: 137 nM

Q: And the potency estimated from few doses (STK10; compound concentrations:100 nM and 1000 nM (sheet 'Lestaurtinib' of Supplementary Table 1),run:Lestaurtinib_02624_R3,Plate:MR020)?
A: 115 nM

Q: What about the potency estimated from few doses (STK10; compound concentrations:100 nM and 1000 nM (sheet 'Lestaurtinib' of Supplementary Table 1),run:Lestaurtinib_02724_R2,Plate:MR021) of the same substance?
A: 121 nM

Q: What about the potency estimated from few doses (STK10; compound concentrations:100 nM and 1000 nM (sheet 'Lestaurtinib' of Supplementary Table 1),run:Lestaurtinib_02741_R2,Plate:MR023) of the same substance?
A: 134 nM

Q: What about the potency estimated from few doses (STK10; compound concentrations:100 nM and 1000 nM (sheet 'Lestaurtinib' of Supplementary Table 1),run:Lestaurtinib_02741_R3,Plate:MR023) of the same substance?
A: 140 nM

Q: And the potency estimated from few doses (STK10; compound concentrations:100 nM and 1000 nM (sheet 'Lestaurtinib' of Supplementary Table 1),run:Lestaurtinib_02748_R1,Plate:MR024)?
A: 157 nM

Q: What about the potency estimated from few doses (STK10; compound concentrations:100 nM and 1000 nM (sheet 'Lestaurtinib' of Supplementary Table 1),run:Lestaurtinib_02748_R2,Plate:MR024) of the same substance?
A: 153 nM

Q: What about the potency estimated from few doses (STK10; compound concentrations:100 nM and 1000 nM (sheet 'Lestaurtinib' of Supplementary Table 1),run:Lestaurtinib_02748_R3,Plate:MR024) of the same substance?
A: 115 nM

Q: What about the potency estimated from few doses (STK10; compound concentrations:100 nM and 1000 nM (sheet 'Lestaurtinib' of Supplementary Table 1),run:Lestaurtinib_02752_R1,Plate:MR025) of the same substance?
A: 124 nM

Q: What about the potency estimated from few doses (STK10; compound concentrations:100 nM and 1000 nM (sheet 'Lestaurtinib' of Supplementary Table 1),run:Lestaurtinib_02752_R2,Plate:MR025) of the same substance?
A: 141 nM

Q: And the potency estimated from few doses (STK10; compound concentrations:100 nM and 1000 nM (sheet 'Lestaurtinib' of Supplementary Table 1),run:Lestaurtinib_02765_R1,Plate:MR026)?
A: 97 nM

Q: What about the potency estimated from few doses (STK10; compound concentrations:100 nM and 1000 nM (sheet 'Lestaurtinib' of Supplementary Table 1),run:Lestaurtinib_02765_R2,Plate:MR026) of the same substance?
A: 132 nM

Q: And the potency estimated from few doses (STK10; compound concentrations:100 nM and 1000 nM (sheet 'Lestaurtinib' of Supplementary Table 1),run:Lestaurtinib_02766_R2,Plate:MR027)?
A: 93.1 nM

Q: What about the potency estimated from few doses (STK10; compound concentrations:100 nM and 1000 nM (sheet 'Lestaurtinib' of Supplementary Table 1),run:Lestaurtinib_02766_R3,Plate:MR027) of the same substance?
A: 137 nM

Q: What about the potency estimated from few doses (STK10; compound concentrations:100 nM and 1000 nM (sheet 'Lestaurtinib' of Supplementary Table 1),run:Lestaurtinib_02768_R1,Plate:MR028) of the same substance?
A: 115 nM

Q: What about the potency estimated from few doses (STK10; compound concentrations:100 nM and 1000 nM (sheet 'Lestaurtinib' of Supplementary Table 1),run:Lestaurtinib_02768_R3,Plate:MR028) of the same substance?
A: 133 nM

Q: And the potency estimated from few doses (STK10; compound concentrations:100 nM and 1000 nM (sheet 'Lestaurtinib' of Supplementary Table 1),run:Lestaurtinib_02795_R1,Plate:MR022)?
A: 134 nM

Q: What about the potency estimated from few doses (STK10; compound concentrations:100 nM and 1000 nM (sheet 'Lestaurtinib' of Supplementary Table 1),run:Lestaurtinib_02795_R2,Plate:MR022) of the same substance?
A: 130 nM

Q: What about the potency estimated from few doses (STK10; compound concentrations:100 nM and 1000 nM (sheet 'Lestaurtinib' of Supplementary Table 1),run:Lestaurtinib_02802_R1,Plate:MR029) of the same substance?
A: 113 nM

Q: What about the potency estimated from few doses (STK10; compound concentrations:100 nM and 1000 nM (sheet 'Lestaurtinib' of Supplementary Table 1),run:Lestaurtinib_02896_R2,Plate:MR030) of the same substance?
A: 142 nM

Q: And the potency estimated from few doses (STK10; compound concentrations:100 nM and 1000 nM (sheet 'Lestaurtinib' of Supplementary Table 1),run:Lestaurtinib_03252_R2,Plate:MR032)?
A: 74.5 nM

Q: What about the potency estimated from few doses (STK10; compound concentrations:100 nM and 1000 nM (sheet 'Lestaurtinib' of Supplementary Table 1),run:Lestaurtinib_03260_R1,Plate:MR033) of the same substance?
A: 228 nM

Q: What about the potency estimated from few doses (STK10; compound concentrations:100 nM and 1000 nM (sheet 'Lestaurtinib' of Supplementary Table 1),run:Lestaurtinib_03260_R2,Plate:MR033) of the same substance?
A: 211 nM

Q: And the potency estimated from few doses (TBK1; compound concentrations:100 nM and 1000 nM (sheet 'Lestaurtinib' of Supplementary Table 1),run:Lestaurtinib_02339_R2,Plate:MR001)?
A: 822 nM

Q: What about the potency estimated from few doses (TBK1; compound concentrations:100 nM and 1000 nM (sheet 'Lestaurtinib' of Supplementary Table 1),run:Lestaurtinib_02364_R3,Plate:MR002) of the same substance?
A: 1610 nM

Q: What about the potency estimated from few doses (TBK1; compound concentrations:100 nM and 1000 nM (sheet 'Lestaurtinib' of Supplementary Table 1),run:Lestaurtinib_02381_R1,Plate:MR004) of the same substance?
A: 1350 nM

Q: And the potency estimated from few doses (TBK1; compound concentrations:100 nM and 1000 nM (sheet 'Lestaurtinib' of Supplementary Table 1),run:Lestaurtinib_02381_R2,Plate:MR004)?
A: 1600 nM

Q: And the potency estimated from few doses (TBK1; compound concentrations:100 nM and 1000 nM (sheet 'Lestaurtinib' of Supplementary Table 1),run:Lestaurtinib_02407_R3,Plate:MR005)?
A: 1330 nM

Q: What about the potency estimated from few doses (TBK1; compound concentrations:100 nM and 1000 nM (sheet 'Lestaurtinib' of Supplementary Table 1),run:Lestaurtinib_02422_R1,Plate:MR006) of the same substance?
A: 703 nM

Q: What about the potency estimated from few doses (TBK1; compound concentrations:100 nM and 1000 nM (sheet 'Lestaurtinib' of Supplementary Table 1),run:Lestaurtinib_02438_R2,Plate:MR008) of the same substance?
A: 1320 nM
